Source: PubChem (several laboratories)
MsrA inhibitor – inhibits bovine methionine sulfoxide reductase A; purified bovine MsrA, absorbance read-out; inhibition, % at 15.5 µM; 360,000 tested, 0.75% active; in the data active means inhibition above about 4.5%
NadD inh – NadD (S. aureus) enzyme inhibition; purified NadD enzyme, colorimetric absorbance read-out; inhibition, % at 20 µM; 360,000 tested, 0.78% active; in the data active means inhibition above about 26%
rCAG RNA binder – r(CAG) repeat RNA binding; TO-PRO-1 dye displacement fluorescence; inhibition, % at 3 µM; 370,000 tested, 1.3% active; AID 651821;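 active means inhibition above the plate cutoff, the mean of all test compounds on that plate plus 3 SD, cut at about 35% in these data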;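 further: higher means more dye released from RNA so lower well fluorescence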
MsrA act – activates bovine MsrA enzyme | purified bovine MsrA, absorbance read-out | activation, % at 10.6 µM | 360,000 tested, 0.3% active; in the data active means activation above about 7.5%
Pemphigus Ab inh – human desmoglein-3 autoantibody binding inhibition; P32926; DSG3-coupled beads, scFv-anti-DSG3-GFP binding, flow cytometry; active compounds read low; binding (percent of control), % at 10 µM; 310,000 tested, 0.48% active; AID 588358;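 active means binding more than 3 SD below its plate's average and above zero; inconclusive means below that plate limit but binding exactly zero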;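 further: hits lower antibody fragment binding to DSG3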
DAGLB inh – blocks human DAGLB lipase activity. HEK293T DAGLB membrane lysate, EnzChek fluorogenic substrate. inhibition, % at 5.17 µM. 340,000 tested, 0.059% active; in the data active means inhibition above about 34%
Each line names hits and unclear results; the compound was inactive in the other large screens. Shown are actives, neighbours in structure and some others; about 3.2% of the full set was active somewhere.

COc1cc(OC)cc(-c2nc3ccccc3s2)c1	none
Cc1ccc(C(=O)N(CC(=O)NC2CCCC2)Cc2cccs2)s1	Pemphigus Ab inh 76.1
CC(=O)Nc1ccc(NC(=O)CSc2ccc(-c3ccc4c(c3)OCO4)nn2)cc1	Pemphigus Ab inh 60
CCCCCCCCN1C(=O)[C@H](CC(=O)NCC23CC4CC(CC(C4)C2)C3)C[C@@]2(C(=O)OCC)CCC=C12	none (no result: NadD inh, MsrA act, Pemphigus Ab inh, DAGLB inh)
CC(C)NC(=O)c1cc2c(-c3ccc(Cl)cc3)nn(C)c2s1	Pemphigus Ab inh 73
CCNC(=O)C1CCCN(Cc2ccc(C)c3ccccc23)CC1 (stereo not drawn)	none (no result: MsrA inhibitor, rCAG RNA binder, Pemphigus Ab inh, DAGLB inh)
Cc1[nH]c2ccccc2c1CCNC(=O)c1ccc2c(c1[N+](=O)[O-])C(=O)c1ccccc1C2=O	NadD inh 40
C#CCCN([C@@H](CC(C)C)C(=O)OC)S(=O)(=O)c1ccccc1Br	none (no result: MsrA inhibitor, NadD inh, MsrA act, Pemphigus Ab inh, DAGLB inh)
Cc1nc(N)sc1C(=O)N/N=C/c1ccccc1[N+](=O)[O-]	none (no result: Pemphigus Ab inh, DAGLB inh)
CCOC(=O)[C@]12CCCC=C1N(CCCOC)C(=O)[C@@H]2CC(=O)NCCCCc1ccccc1	none (no result: MsrA inhibitor, NadD inh, MsrA act, Pemphigus Ab inh, DAGLB inh)
C#CCn1c(=NC(=O)c2ccc(S(=O)(=O)N3CCc4ccccc4C3)cc2)sc2cc(S(N)(=O)=O)ccc21	NadD inh 47.4 (no result: MsrA inhibitor, rCAG RNA binder)
O=C(CCN1C(=O)/C(=C/c2ccc(F)cc2)SC1=S)NC1C=CS(=O)(=O)C1 (stereo not drawn)	Pemphigus Ab inh 60
C=CCNC(=O)N1CCC(c2nc3ccc(Cl)cc3[nH]2)CC1	none (no result: MsrA inhibitor, NadD inh, MsrA act, Pemphigus Ab inh, DAGLB inh)
O=C(Nc1ccc(F)cc1)OCCN1C(=O)CCC12CCC(c1ccc(Cl)cc1)CC2 (stereo not drawn)	none (no result: MsrA inhibitor, NadD inh, MsrA act, Pemphigus Ab inh, DAGLB inh)
CSCCC(NC(=O)c1ccccc1Br)C(=O)NCC1CCCCC1 (stereo not drawn)	Pemphigus Ab inh 106
CCOC(=O)[C@@H]1CSCCS(=O)(=O)N1C(=O)[C@H](Cc1ccccc1)NC(=O)OC(C)(C)C	none (no result: NadD inh, MsrA act, Pemphigus Ab inh, DAGLB inh)
CCOC(=O)c1cccc(NC(=O)CN(C)S(=O)(=O)c2ccc(Cl)s2)c1	none (no result: MsrA inhibitor, NadD inh, MsrA act, Pemphigus Ab inh, DAGLB inh)
O=C(Nc1ccc2cn[nH]c2c1)c1c(Cl)cccc1Cl	none
C=CCn1c(N2CCN(c3ccc(OC)cc3)CC2)nc2c1c(=O)[nH]c(=O)n2C	Pemphigus Ab inh -12
Cc1nn(CCC#N)c(NC(=O)c2ccc(Cl)cc2)c1P(=O)(Nc1ccc([N+](=O)[O-])cc1)N1CCOCC1 (stereo not drawn)	none (no result: Pemphigus Ab inh)
Nc1nc(Sc2ccc([N+](=O)[O-])c3nonc23)c2[nH]cnc2n1	none
Cc1ccc(C(=O)N2c3ccccc3OCC2C)cc1 (stereo not drawn)	none
O=C(N/N=C/c1cc(Cl)cc([N+](=O)[O-])c1O)NC12CC3CC(CC(C3)C1)C2	NadD inh 40
C[C@@H]1OCN(C)[C@H]2C[C@H]3c4[nH]c5cccc(-c6cccc(F)c6)c5c4CCN3C(=O)[C@@H]12	none (no result: MsrA inhibitor, NadD inh, MsrA act, Pemphigus Ab inh, DAGLB inh)
O=C1N[C@H](Cc2ccccc2)COC(=O)[C@H](Cc2ccc(F)cc2)C/C=C\C[C@H]1CC(=O)N(CCO)Cc1ccccc1	none
O=C(COC(=O)/C=C/c1cccc(Cl)c1)NC1CC1	none
CCCCn1c(NC(=O)CC)c(C#N)c2nc3ccccc3nc21	none (no result: Pemphigus Ab inh)
Cc1cnc(C)c(Nc2nc(C(N)Cc3ccc(C(F)(F)F)cc3)cs2)n1 (stereo not drawn)	none (no result: Pemphigus Ab inh, DAGLB inh)
COc1ccc2nc(NC(=O)C(NS(=O)(=O)c3cccs3)C(C)C)sc2c1 (stereo not drawn)	none
CN(C)c1ccc(C#Cc2ccc3cc(CCCO)oc(=O)c3c2)cc1	Pemphigus Ab inh 84
CCCn1c(NC(=O)c2ccc(Br)cc2)nc2ccccc21	Pemphigus Ab inh 85
Cn1c(C(C#N)C(=O)Cc2cccc3ccccc23)nc2ccccc21 (stereo not drawn)	none
CCCc1nnc(NC(=O)CCC(=O)NC2CCCc3ccccc32)s1 (stereo not drawn)	Pemphigus Ab inh 39.0
CCN(CC)c1ccc(N=Cc2ccc(N(CC)CC)cc2O)cc1	MsrA inhibitor 4.6
O=C(NCCc1ccccc1)OCc1cn(-c2cccc(C(F)(F)F)c2)nn1	none (no result: MsrA inhibitor, NadD inh, MsrA act, Pemphigus Ab inh, DAGLB inh)
O=C(O)c1cccc(-c2ccc(/C=C3/SC(=Nc4ccccc4)N(Cc4cccnc4)C3=O)o2)c1	NadD inh 32
O=C(c1cccnc1)N1CCN(C(=O)c2cccc(Cl)c2)CC1	none
C[C@H](O)[C@@H]1C(=O)N2CCc3c([nH]c4ccccc34)[C@@H]2C[C@@H]1N(C)C(=O)Nc1ccc(Br)cc1	none (no result: NadD inh, MsrA act, Pemphigus Ab inh, DAGLB inh)
COc1cccc(/C=N/Nc2nc(Nc3ccc([N+](=O)[O-])cc3)nc(N3CCCC3)n2)c1O	NadD inh 34.7 (no result: Pemphigus Ab inh, DAGLB inh)
Cc1ccc(Sc2ncccc2COC(=O)Nc2c(C)cccc2C)cc1	Pemphigus Ab inh 3.0
Cc1ccc(-n2c(SCC(=O)N/N=C/C=C\c3ccco3)nnc2-c2ccccc2)cc1	none (no result: MsrA inhibitor, NadD inh, MsrA act, Pemphigus Ab inh, DAGLB inh)
Cc1ccc(S(=O)(=O)NCC(=O)OCC(=O)c2cccs2)cc1	Pemphigus Ab inh 43
CC(=O)c1cc(-c2ccccc2S(=O)(=O)NC(C)(C)C)c(=O)n2c1CCC2	none (no result: MsrA inhibitor, NadD inh, MsrA act, Pemphigus Ab inh, DAGLB inh)
Cc1ccc(NC(=O)c2cc(NC(=O)C3CC=CCC3C(=O)O)ccc2N2CCOCC2)cc1Cl (stereo not drawn)	rCAG RNA binder 35
O=[N+]([O-])c1ccccc1S(=O)(=O)N1CCC(c2cn3ccccc3n2)CC1	none (no result: MsrA inhibitor, NadD inh, MsrA act, Pemphigus Ab inh, DAGLB inh)
COc1ccc(SC[C@H](C)CN2CC[C@H](C(C)(C)C)CCC2=O)cc1	none
Oc1ccc(C23CC4CC(CC(C4)C2)C3)cc1O	NadD inh 35, Pemphigus Ab inh inconclusive
N#C/C(=C\c1ccc(/C=C(/C#N)c2nn(CCO)c(N)c2C#N)cc1)c1nn(CCO)c(N)c1C#N	Pemphigus Ab inh 86
CCC(C)N(C)C(=O)c1cc2ccccc2c(-c2ccccc2Cl)n1 (stereo not drawn)	Pemphigus Ab inh 20
Cc1c(NC(=O)C2CCCN(S(=O)(=O)c3c(C(C)C)cc(C(C)C)cc3C(C)C)C2)c(=O)n(-c2ccccc2)n1C (stereo not drawn)	none (no result: MsrA inhibitor, NadD inh, MsrA act, Pemphigus Ab inh, DAGLB inh)
COc1ccc(S(=O)(=O)N2CCCCC2)cc1NC(=O)C1CC1(Cl)Cl (stereo not drawn)	none
O=C(O)CCNc1cc(N2CCN(C(=O)c3ccco3)CC2)c2noc3c2c1C(=O)c1ccccc1-3	rCAG RNA binder 68
O=C(c1ccccc1NS(=O)(=O)c1ccc([N+](=O)[O-])cc1[N+](=O)[O-])N1O[C@@H]2C=C[C@H]1C2	MsrA inhibitor 7.2, rCAG RNA binder 35
COc1ccc(/C=N/N=C2/NC(=O)C(CC(=O)NC(C)C)S2)cc1 (stereo not drawn)	none
Cc1ccccc1CN1C(=O)CSCC1(C)C(=O)NC(C)C (stereo not drawn)	none (no result: NadD inh, MsrA act, Pemphigus Ab inh, DAGLB inh)
Cc1ccc(C(O)c2ncc(-c3ccc4ccccc4c3)[nH]2)cc1F (stereo not drawn)	none (no result: Pemphigus Ab inh, DAGLB inh)
COc1ccc(Cc2nnc(N/N=C/c3ccc(N(C)C)cc3)[nH]c2=O)cc1OC	Pemphigus Ab inh 77
Cc1cc(C)c2nc(-c3ccccn3)cc(C(=O)Nc3ccc(S(=O)(=O)Nc4cc(C)on4)cc3)c2c1	NadD inh 61.2 (no result: Pemphigus Ab inh)
CCOc1cc(/C=C2\SC(N)=NC2=O)ccc1O	none
Cc1cccc(OCc2nnc(SCC(=O)Nc3ccc(C)c(C)c3)o2)c1	Pemphigus Ab inh 65.5
